Compounds without any hit were thinned out: in the full panel of roughly 83,000, 20% have a hit.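 Method: cells in 96-well plates; compound added at one concentration; 48 h incubation; percent growth measured; values under 10 scored active.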 Active and inactive are the calls of the source.
Experiments:
Assay in all cases: NCI-60 one-dose screen, 48 h (100 = growth as untreated, 0 = no growth, -100 = all killed)
[1] = test system: SK-MEL-2 melanoma; details: 10 µM unless noted
[2] = test system: EKVX NSCLC; details: 10 µM unless noted
[3] = test system: SN12C renal; details: 10 µM unless noted
[4] = test system: UO-31 renal; details: 10 µM unless noted
[5] = test system: TK-10 renal; details: 10 µM unless noted
[6] = test system: ACHN renal; details: 10 µM unless noted
[7] = test system: CAKI-1 renal; details: 10 µM unless noted
[8] = test system: A498 renal; details: 10 µM unless noted
[9] = test system: CCRF-CEM leukemia; details: 10 µM unless noted
[10] = test system: MOLT-4 leukemia; details: 10 µM unless noted
[11] = test system: SR leukemia; details: 10 µM unless noted
[12] = test system: RPMI-8226 leukemia; details: 10 µM unless noted
[13] = test system: OVCAR-8 ovarian; details: 10 µM unless noted
[14] = test system: OVCAR-5 ovarian; details: 10 µM unless noted
[15] = test system: SK-OV-3 ovarian; details: 10 µM unless noted
[16] = test system: IGROV1 ovarian; details: 10 µM unless noted
[17] = test system: OVCAR-3 ovarian; details: 10 µM unless noted
[18] = test system: HS 578T breast; details: 10 µM unless noted
[19] = test system: NCI/ADR-RES ovarian; details: 10 µM unless noted
[20] = test system: OVCAR-4 ovarian; details: 10 µM

Measured: growth

C=C(C)[C@@H]1CC[C@]2(COCCC#N)CC[C@]3(C)[C@H](CC[C@@H]4[C@@](C)(CCCNCCC#N)[C@H](C(=C)C)CC[C@]43C)[C@@H]12
inactive: [1] 10% [100 µM] | [2] 92.9% [100 µM] | [3] 27.9% [100 µM] | [4] 15.3% [100 µM] | [5] 49.7% [100 µM] | [6] 11.4% [100 µM] | [7] 27% [100 µM] | [8] 90.5% [100 µM] | [11] 19.1% [100 µM] | [14] 36.7% [100 µM] | [15] 65.1% [100 µM] | [18] 22.2% [100 µM] | [19] 46.3% [100 µM]
active: [9] 1.32% [100 µM] | [10] 2.22% [100 µM] | [12] -37.1% [100 µM] | [13] 3.88% [100 µM] | [16] 7.81% [100 µM] | [17] -0.365% [100 µM]

CCOC(=O)n1cc(C2=C(c3ccc(OC)c(OC)c3)COC2=O)c2ccccc21
inactive: [1] 62.1% | [2] 51.5% | [3] 18.5% | [4] 26.5% | [5] 53.7% | [6] 23.1% | [7] 23.6% | [9] 17.6% | [10] 11.6% | [11] 18.1% | [12] 27.9% | [13] 25.5% | [14] 50.1% | [20] 35.3% | [16] 18.2% | [18] 36.2%
active: [8] -25.3% | [19] 8.29%

CCOc1cc(NC(=O)c2ccccc2)c(OCC)cc1N
inactive: [1] 112% | [2] 113% | [3] 113% | [4] 102% | [5] 112% | [6] 118% | [7] 102% | [8] 113% | [9] 107% | [10] 101% | [11] 110% | [12] 113% | [13] 113% | [14] 113% | [15] 114% | [16] 84.8% | [17] 108% | [18] 100% | [19] 111%

Cc1ccc(NCCN2CCCCC2)c2c(=O)c3ccccc3sc12
inactive: [1] 45.6% | [2] 68.6% | [3] 32% | [5] 42.6% | [6] 15.9% | [7] 38.6% | [8] 28.3% | [9] 30.2% | [10] 11.4% | [11] 15.3% | [13] 29.2% | [14] 43.2% | [20] 56.9% | [17] 58.5% | [19] 42%
active: [4] -16.6% | [12] -17.1% | [18] -8.32%

C[C@H]1[C@H](C)CC[C@]2(C(=O)N3CCN(C)CC3)CC[C@]3(C)C(=CC[C@@H]4[C@@]5(C)C/C(=C/c6ccco6)C(=O)C(C)(C)[C@@H]5CC[C@]43C)[C@H]12
active: [4] -97.5% [100 µM] | [16] 3.24% [100 µM]
inactive: [1] 42.1% [100 µM] | [2] 42.3% [100 µM] | [3] 28% [100 µM] | [5] 43.7% [100 µM] | [6] 20.8% [100 µM] | [7] 26.2% [100 µM] | [8] 53.8% [100 µM] | [9] 16.5% [100 µM] | [10] 22.6% [100 µM] | [11] 32% [100 µM] | [12] 19.5% [100 µM] | [13] 25.4% [100 µM] | [14] 63.5% [100 µM] | [15] 59.3% [100 µM] | [17] 40.1% [100 µM] | [18] 53.2% [100 µM] | [19] 37.9% [100 µM]

COC(=O)[C@]12CCC(C)(C)C[C@H]1C1=CC[C@@H]3[C@@]4(C)C/C(=C/c5cccnc5)C(=O)C(C)(C)[C@@H]4CC[C@@]3(C)[C@]1(C)CC2
active: [1] -70.3% [100 µM] | [2] -44.8% [100 µM] | [3] -51.4% [100 µM] | [4] -81.6% [100 µM] | [5] -35.9% [100 µM] | [6] -61.1% [100 µM] | [7] -15.4% [100 µM] | [8] -69.8% [100 µM] | [9] 2.85% [100 µM] | [10] -14% [100 µM] | [12] -38.4% [100 µM] | [13] 0.407% [100 µM] | [14] -19.5% [100 µM] | [15] 7.52% [100 µM] | [16] -34.2% [100 µM] | [17] -1.73% [100 µM] | [18] -18.5% [100 µM] | [19] -40.5% [100 µM]
inactive: [11] 47.7% [100 µM]

CCOc1cc(/C=N\NC(=O)N/N=C/c2ccc(O)c(OCC)c2)ccc1O
inactive: [1] 49.8% | [2] 60.6% | [3] 51.3% | [4] 59.1% | [5] 34.3% | [6] 45.6% | [7] 37.9% | [8] 72.6% | [9] 16.5% | [10] 31.1% | [11] 12.2% | [12] 32.8% | [13] 52% | [14] 66.8% | [15] 16.2% | [16] 59.4% | [19] 51.6%
active: [17] -34.7% | [18] -2.98%

C=C(C)[C@@H]1CC[C@]2(COC(=O)c3ccccc3C(=O)O)CC[C@]3(C)[C@H](CC[C@@H]4[C@@]5(C)CC[C@H](OC(=O)c6ccccc6C(=O)O)C(C)(C)[C@@H]5CC[C@]43C)[C@@H]12
inactive: [1] 23.8% [100 µM] | [2] 39.5% [100 µM] | [3] 27.8% [100 µM] | [4] 27.7% [100 µM] | [5] 21.8% [100 µM] | [7] 10.7% [100 µM] | [9] 46.4% [100 µM] | [10] 39.9% [100 µM] | [11] 63.8% [100 µM] | [12] 28.4% [100 µM] | [13] 46.7% [100 µM] | [14] 105% [100 µM] | [15] 47.9% [100 µM] | [16] 31% [100 µM] | [19] 23.1% [100 µM]
active: [6] -55.6% [100 µM] | [8] -0.192% [100 µM] | [17] 2% [100 µM] | [18] -3.77% [100 µM]

CC(=O)O.CC(=O)O.O.[Fe]
inactive: [1] 109% | [2] 147% | [3] 95.2% | [4] 89% | [5] 105% | [6] 107% | [7] 130% | [8] 89.8% | [9] 131% | [10] 116% | [11] 124% | [12] 135% | [13] 99.1% | [14] 105% | [15] 94.1% | [16] 106% | [17] 108% | [18] 93.2% | [19] 102%

CCN(CCNc1ccc(C)c2sc3cc(Cl)ccc3c(=O)c12)CC(C)O (stereo unspecified)
inactive: [1] 40.7% | [2] 88.9% | [3] 48.7% | [5] 76.7% | [6] 44.7% | [7] 43.7% | [8] 51.4% | [9] 36.8% | [10] 34.5% | [11] 12.3% | [13] 58.3% | [14] 79.9% | [20] 77% | [17] 60.6% | [18] 63.2% | [19] 74.8%
active: [4] -61.8% | [12] -23.2%

O=c1[nH]c2cc(Cl)c(Cl)cc2n2cc3ncccc3c12
inactive: [1] 112% | [2] 82.3% | [3] 83% | [4] 56.9% | [5] 94.1% | [6] 89.7% | [7] 59.9% | [8] 73.6% | [9] 52.1% | [10] 58.8% | [11] 27.4% | [12] 76.1% | [13] 82.4% | [14] 146% | [15] 98.9% | [16] 86.2% | [17] 84.5% | [18] 99.2% | [19] 81.8%

CCc1ccc(C2=C/C(=C/c3ccccc3)C(=O)N2CCc2ccc(S(N)(=O)=O)cc2)cc1
inactive: [1] 104% | [2] 96.3% | [3] 101% | [4] 68.4% | [5] 122% | [6] 99% | [7] 67.8% | [8] 88.7% | [9] 106% | [10] 97% | [11] 96.9% | [12] 110% | [13] 100% | [14] 109% | [20] 103% | [16] 91.4% | [17] 109% | [18] 97.5% | [19] 104%

O=C(Nc1ccc(Oc2ccc(F)cc2)c(Cl)c1)c1cnccn1
inactive: [1] 53.6% | [2] 78% | [3] 69.8% | [4] 65% | [5] 85.8% | [6] 94.1% | [7] 49.7% | [8] 67.7% | [9] 64.1% | [10] 45.1% | [11] 49.3% | [12] 80.4% | [13] 71.4% | [14] 81.1% | [15] 100% | [16] 62.6% | [17] 43.6% | [18] 62.4% | [19] 40.8%

CC(C)(C)c1cc(C(=O)Nc2ccc(C(=O)NCCN)cc2)cc(C(C)(C)C)c1
inactive: [1] 60.3% | [2] 71.2% | [3] 12.8% | [4] 69.5% | [5] 90.9% | [6] 44.4% | [7] 71.7% | [8] 13.1% | [10] 10.9% | [12] 15.6% | [13] 72.2% | [14] 49.3% | [20] 62.3% | [16] 52.9% | [18] 81.7% | [19] 92.4%
active: [9] 3.44% | [11] -40.4%

COc1ccc(NC(=S)NNc2ccc(-c3ccc(OC)c(OC)c3)nn2)cc1
inactive: [1] 106% | [2] 104% | [3] 100% | [4] 83.3% | [5] 105% | [6] 102% | [7] 77% | [8] 83.4% | [9] 103% | [10] 96.3% | [11] 98.1% | [12] 103% | [13] 101% | [14] 103% | [20] 100% | [16] 103% | [17] 110% | [18] 95.8% | [19] 111%

From PubChem BioAssay (NCI)
